Test results reported in article PMC5540273 (PLoS ONE, 2017).

Each compound was assayed on STK33. Conditions: concentration: 1 μM, replicates: in singlicate; n = 1.
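Note: KINOMEscan kinase panel screen.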

Q: `CC(=O)Nc1nc2cnc(Nc3cc(NC(=O)c4cccc(C5(C#N)CC5)c4Cl)ccc3C)nc2s1` was tested. Which “%Inh” value did it give?
A: 0%

Q: Which “%Inh” value does the source give for `Cl.Cl.NCC(NC(=O)c1cc(-c2ccccc2)c(-c2ccnc3[nH]ccc23)s1)c1ccccc1` (centres unmarked) [GSK1321561] here?
A: 100%

Q: Which “%Inh” value does the source give for `COc1cccc(C2=C(Nc3ccc(Cl)c(C(=O)O)c3)C(=O)NC2=O)c1` [SB-390769] here?
A: 0%

Q: How did the “%Inh” value turn out when `O=c1[nH]cc(-c2ccc(N3CCOCC3)cc2)c2sc(-c3cn[nH]c3)cc12` [GSK2276055] was run?
A: 0%

Q: For `Cn1cc(-c2ccc3c(c2)CCN3C(=O)Cc2cccc(F)c2)c2c(N)ncnc21` [GSK2603358], which “%Inh” value is on record?
A: 0%

Q: With `CN1CCN(CCCNc2nccc(-c3c(-c4ccc(F)cc4)nn4cc(C(F)(F)F)ccc34)n2)CC1` [GW621581] as the compound, how does the “%Inh” value read?
A: 0%

Q: How did the “%Inh” value turn out when `Cc1ccc(C(=O)Nc2ccc(Nc3ccnc4cc(-c5nccs5)ccc34)cc2O)cc1.Cl` [GW494702] was run?
A: 9%

Q: How did the “%Inh” value turn out when `CC(C)(C)c1ccc2nccc(Nc3cccc(O)c3)c2c1` [GW856795] was run?
A: 0%

Q: With `Nc1n[nH]c2cnc(-c3ccccc3)cc12` [SB-642124] as the compound, how does the “%Inh” value read?
A: 31%

Q: `CCc1ccc(-c2ccc3c(c2)-c2c(cnn2C)S(=O)(=O)N3C)cc1` was tested. Which “%Inh” value did it give?
A: 0%

Q: With `O=C(Nc1n[nH]c2nc(-c3ccc(O)cc3)ccc12)C1CC1` [SB-710363] as the compound, how does the “%Inh” value read?
A: 0%

Q: For `CC(=O)N1CCN(c2ccc(Nc3nccc(-c4sc(C(C)C)nc4-c4cccc(NS(=O)(=O)c5cccc(Cl)c5)c4)n3)cn2)CC1` [GSK1660437], which “%Inh” value is on record?
A: 34%

Q: For `c1ccc(-c2n[nH]cc2Nc2ccnc3ccccc23)nc1` [GW694077], which “%Inh” value is on record?
A: 6%

Q: How did the “%Inh” value turn out when `Oc1cc(Nc2ccnc3cc(I)ccc23)ccc1F` [GW552771] was run?
A: 0%

Q: For `COc1ccc(Nc2nccc(N3CCC(NC(=O)Nc4cccc(OC)c4)C3)n2)cc1` (centres unmarked) [GSK1379742], which “%Inh” value is on record?
A: 0%

Q: How did the “%Inh” value turn out when `COc1cc(Nc2nccc(-c3c(-c4cccc(NC(=O)c5c(F)cccc5F)c4)nn4ccccc34)n2)cc(OC)c1OC` [GSK323521] was run?
A: 11%

Q: Which “%Inh” value does the source give for `c1ccc(-c2cnc3nccnn23)cc1` [AH20685] here?
A: 0%

Q: Which “%Inh” value does the source give for `C[C@@H](Oc1cc(-n2cnc3cc(-c4ccnc(NCCS(C)(=O)=O)c4)ccc32)sc1C(N)=O)c1ccccc1Cl` [GSK907232] here?
A: 0%

Q: `COc1cc(Nc2ncc3c(C)nc(-c4cc5ccccc5[nH]4)n3n2)cc(OC)c1OC` [GW869516] was tested. Which “%Inh” value did it give?
A: 10%

Q: Which “%Inh” value does the source give for `Cl.c1ccc(-c2ccc3c(Nc4ccc5[nH]ncc5c4)ccnc3c2)nc1` [GW440137] here?
A: 0%

Q: With `Cl.c1ccc(-c2ccc3c(Nc4ccc5[nH]ccc5c4)ccnc3c2)nc1` [GW440138] as the compound, how does the “%Inh” value read?
A: 0%

Q: With `Cl.NC(=O)c1cccc(Nc2nccc(Nc3ccc(Oc4c(Cl)cccc4Cl)c(Cl)c3)n2)c1` [GW659009] as the compound, how does the “%Inh” value read?
A: 0%

Q: How did the “%Inh” value turn out when `O=C(Nc1ccccc1F)NC1CCN(c2ccnc(Nc3ccc(F)cc3)n2)CC1` [GSK1379800] was run?
A: 0%

Q: Which “%Inh” value does the source give for `COc1ccc(-c2coc3ccc(-c4nnc(SCc5ccc(OC)c(C(F)(F)F)c5)o4)cc23)cc1` here?
A: 7%

Q: With `Clc1ccc(-c2nn3ncccc3c2-c2ccnc(Nc3ccc4c(c3)OCCO4)n2)cc1` [GW829116] as the compound, how does the “%Inh” value read?
A: 0%

Q: `CC(C)c1nc(-c2cccc(NS(=O)(=O)c3c(F)cccc3F)c2F)c(-c2ccnc(Nc3ccc(N4CCOCC4)nc3)n2)s1` [GSK2008607] was tested. Which “%Inh” value did it give?
A: 83%

Q: `C[C@@H]1CC[C@@H](C(=O)Nc2ccccc2)CN1c1cc(-c2ccc3c(N)n[nH]c3c2)nc(N)n1` [GSK2286062] was tested. Which “%Inh” value did it give?
A: 0%

Q: How did the “%Inh” value turn out when `COc1ccc(CNC(=O)NC2CCN(c3ccnc(Nc4ccc(F)cc4)n3)CC2)cc1` [GSK1379788] was run?
A: 0%

The compounds below were run on STK35. Conditions: concentration: 1 μM, replicates: in singlicate; n = 1.

Q: With `c1ccc(Oc2ccc(Nc3ccnc4cc(-c5ccc(CNCCN6CCOCC6)o5)ccc34)cc2)nc1` [GW567145] as the compound, how does the “%Inh” value read?
A: 48%

Q: For `Cn1cc(-c2[nH]c3cc(NC(=O)[C@H](N)C4CCCCC4)cc4c3c2C=NNC4=O)cn1`, which “%Inh” value is on record?
A: 53%

Q: With `O=C(Nc1cccc(-c2nn3ccccc3c2-c2ccnc(Nc3cccc(F)c3)n2)c1)c1c(F)ccc(F)c1Cl` [GSK357952] as the compound, how does the “%Inh” value read?
A: 27%

Q: Which “%Inh” value does the source give for `Cc1ccc(C)c(NC(=O)NC2CCN(c3ccnc(Nc4ccc(F)cc4)n3)C2)c1` (centres unmarked) [GSK1379720] here?
A: 0%

Q: For `O=C(Nc1n[nH]c2cc(-c3ccoc3)ccc12)C1CC1` [SB-738481], which “%Inh” value is on record?
A: 5%

Q: For `COc1cccc(C(=O)Nc2cccc(Oc3ccc4nc(NC(=O)C5CC5)cn4n3)c2)c1`, which “%Inh” value is on record?
A: 0%

Q: For `Cc1ccc(S(=O)(=O)Nc2ccc(Nc3nccc(Nc4cccc5[nH]ncc45)n3)cc2)cc1` [GSK581271], which “%Inh” value is on record?
A: 55%

Q: `CN(C)Cc1ccc(-c2ccc3c(Nc4ccc(Oc5ccccn5)cc4)ccnc3c2)o1` [GW567148] was tested. Which “%Inh” value did it give?
A: 66%

Q: Which “%Inh” value does the source give for `Nc1ncc(-c2ccc3nccc(-c4ccncc4)c3c2)cc1S(=O)(=O)N1CCOCC1` [GSK1627798] here?
A: 0%

Q: `CC(=O)Nc1nc2cnc(Nc3cc(NC(=O)c4cccc(C5(C#N)CC5)c4Cl)ccc3C)nc2s1` was tested. Which “%Inh” value did it give?
A: 0%

Q: For `Cl.Cl.NCC(NC(=O)c1cc(-c2ccccc2)c(-c2ccnc3[nH]ccc23)s1)c1ccccc1` (centres unmarked) [GSK1321561], which “%Inh” value is on record?
A: 0%

Q: For `COc1cccc(C2=C(Nc3ccc(Cl)c(C(=O)O)c3)C(=O)NC2=O)c1` [SB-390769], which “%Inh” value is on record?
A: 0%

Q: With `O=c1[nH]cc(-c2ccc(N3CCOCC3)cc2)c2sc(-c3cn[nH]c3)cc12` [GSK2276055] as the compound, how does the “%Inh” value read?
A: 0%

Q: For `Cn1cc(-c2ccc3c(c2)CCN3C(=O)Cc2cccc(F)c2)c2c(N)ncnc21` [GSK2603358], which “%Inh” value is on record?
A: 0%

Q: How did the “%Inh” value turn out when `CN1CCN(CCCNc2nccc(-c3c(-c4ccc(F)cc4)nn4cc(C(F)(F)F)ccc34)n2)CC1` [GW621581] was run?
A: 60%

Q: For `Cc1ccc(C(=O)Nc2ccc(Nc3ccnc4cc(-c5nccs5)ccc34)cc2O)cc1.Cl` [GW494702], which “%Inh” value is on record?
A: 0%

Q: For `CC(C)(C)c1ccc2nccc(Nc3cccc(O)c3)c2c1` [GW856795], which “%Inh” value is on record?
A: 0%

Q: How did the “%Inh” value turn out when `Nc1n[nH]c2cnc(-c3ccccc3)cc12` [SB-642124] was run?
A: 0%

Q: With `CCc1ccc(-c2ccc3c(c2)-c2c(cnn2C)S(=O)(=O)N3C)cc1` as the compound, how does the “%Inh” value read?
A: 2%

Q: `O=C(Nc1n[nH]c2nc(-c3ccc(O)cc3)ccc12)C1CC1` [SB-710363] was tested. Which “%Inh” value did it give?
A: 0%

Q: For `CC(=O)N1CCN(c2ccc(Nc3nccc(-c4sc(C(C)C)nc4-c4cccc(NS(=O)(=O)c5cccc(Cl)c5)c4)n3)cn2)CC1` [GSK1660437], which “%Inh” value is on record?
A: 0%

Q: With `c1ccc(-c2n[nH]cc2Nc2ccnc3ccccc23)nc1` [GW694077] as the compound, how does the “%Inh” value read?
A: 0%

Q: Which “%Inh” value does the source give for `Oc1cc(Nc2ccnc3cc(I)ccc23)ccc1F` [GW552771] here?
A: 5%

Q: For `COc1ccc(Nc2nccc(N3CCC(NC(=O)Nc4cccc(OC)c4)C3)n2)cc1` (centres unmarked) [GSK1379742], which “%Inh” value is on record?
A: 2%

Q: How did the “%Inh” value turn out when `COc1cc(Nc2nccc(-c3c(-c4cccc(NC(=O)c5c(F)cccc5F)c4)nn4ccccc34)n2)cc(OC)c1OC` [GSK323521] was run?
A: 0%

Q: Which “%Inh” value does the source give for `c1ccc(-c2cnc3nccnn23)cc1` [AH20685] here?
A: 0%

Q: For `C[C@@H](Oc1cc(-n2cnc3cc(-c4ccnc(NCCS(C)(=O)=O)c4)ccc32)sc1C(N)=O)c1ccccc1Cl` [GSK907232], which “%Inh” value is on record?
A: 15%

Q: Which “%Inh” value does the source give for `COc1cc(Nc2ncc3c(C)nc(-c4cc5ccccc5[nH]4)n3n2)cc(OC)c1OC` [GW869516] here?
A: 0%

Q: Which “%Inh” value does the source give for `Cl.c1ccc(-c2ccc3c(Nc4ccc5[nH]ncc5c4)ccnc3c2)nc1` [GW440137] here?
A: 0%

Q: `Cl.c1ccc(-c2ccc3c(Nc4ccc5[nH]ccc5c4)ccnc3c2)nc1` [GW440138] was tested. Which “%Inh” value did it give?
A: 0%

Q: For `Cl.NC(=O)c1cccc(Nc2nccc(Nc3ccc(Oc4c(Cl)cccc4Cl)c(Cl)c3)n2)c1` [GW659009], which “%Inh” value is on record?
A: 0%

Q: With `O=C(Nc1ccccc1F)NC1CCN(c2ccnc(Nc3ccc(F)cc3)n2)CC1` [GSK1379800] as the compound, how does the “%Inh” value read?
A: 0%

Q: With `COc1ccc(-c2coc3ccc(-c4nnc(SCc5ccc(OC)c(C(F)(F)F)c5)o4)cc23)cc1` as the compound, how does the “%Inh” value read?
A: 0%

Q: For `Clc1ccc(-c2nn3ncccc3c2-c2ccnc(Nc3ccc4c(c3)OCCO4)n2)cc1` [GW829116], which “%Inh” value is on record?
A: 0%

Q: How did the “%Inh” value turn out when `CC(C)c1nc(-c2cccc(NS(=O)(=O)c3c(F)cccc3F)c2F)c(-c2ccnc(Nc3ccc(N4CCOCC4)nc3)n2)s1` [GSK2008607] was run?
A: 36%

Q: `C[C@@H]1CC[C@@H](C(=O)Nc2ccccc2)CN1c1cc(-c2ccc3c(N)n[nH]c3c2)nc(N)n1` [GSK2286062] was tested. Which “%Inh” value did it give?
A: 0%

Q: For `COc1ccc(CNC(=O)NC2CCN(c3ccnc(Nc4ccc(F)cc4)n3)CC2)cc1` [GSK1379788], which “%Inh” value is on record?
A: 0%
